# Measurements from PubChem BioAssay AID1376 (SRMLSC, 2008).
# The whole screen tested about 220,000 compounds, of which about 530 (0.24%) were called active. This is one part of a sample in which actives are shown more often than they occur. Entries with a potency or affinity are not part of this list. A number with no mark means an inactive call. Rule as the data show it: active = inhibition above about 13%; inconclusive = no clear call, values can overlap the other calls; inactive = below that.
# Target: Bifunctional protein GlmU (Mycobacterium tuberculosis (strain ATCC 25618 / H37Rv)) (UniProt P9WMN3)
# Assay: inhibition of mycobacterial GlmU enzyme – biochemical, glucosamine-1-phosphate acetyltransferase (AID 1376);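 also: 0% = complete reaction with vehicle and 100% = reaction without substrate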
# Conditions: M. tuberculosis GlmU acetyltransferase enzyme assay; active compounds read high;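 tested at 30 µM in the primary screen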
# Sequence of Bifunctional protein GlmU (Mycobacterium tuberculosis (strain ATCC 25618 / H37Rv)) (P9WMN3 whole entry, looked up): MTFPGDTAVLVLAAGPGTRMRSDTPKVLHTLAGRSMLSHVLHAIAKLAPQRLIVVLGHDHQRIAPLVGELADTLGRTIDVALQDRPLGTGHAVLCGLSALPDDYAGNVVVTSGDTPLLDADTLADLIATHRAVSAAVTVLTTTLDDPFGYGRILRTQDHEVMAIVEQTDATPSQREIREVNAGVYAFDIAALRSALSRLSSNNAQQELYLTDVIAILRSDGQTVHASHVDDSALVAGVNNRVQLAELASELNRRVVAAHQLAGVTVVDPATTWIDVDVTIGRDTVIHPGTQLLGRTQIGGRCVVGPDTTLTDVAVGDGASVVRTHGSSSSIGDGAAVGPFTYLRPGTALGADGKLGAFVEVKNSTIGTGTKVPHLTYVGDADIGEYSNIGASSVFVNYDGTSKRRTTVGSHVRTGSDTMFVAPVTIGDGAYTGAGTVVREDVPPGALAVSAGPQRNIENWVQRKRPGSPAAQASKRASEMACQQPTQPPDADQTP
row,Compound,inhibition
1,COc1cc(/C=N/NC(=O)CCn2c3ccccc3c3ccccc32)cc(OC)c1OC,1.58%
2,O=C1C=C(N2CCOCC2)C2(CCCCC2)O1,-4.46%
3,CCCCNc1ccc(C(=O)O)cc1,-0.8%
4,COc1ccc(/C=N/NC(=O)CN(CCc2ccccc2)S(=O)(=O)c2ccc(NC(C)=O)cc2)cc1OC,1.25%
5,Fc1ccc(OCc2nc3ccccc3s2)cc1,0.65%
6,Cc1coc(NC(=O)CSc2nc(-c3ccc(Cl)cc3)cc(C(F)(F)F)c2C#N)n1,3.77%
7,Cn1cccc1/C=C1/C(=O)NC(=O)N(Cc2ccc(F)cc2)C1=O,-4.26%
8,CSc1nccc(Oc2cncc(Cl)c2)n1,2.56%
9,Nc1nonc1C(=O)N/N=C/c1ccc(-c2cccc([N+](=O)[O-])c2)o1,1.58%
10,Cc1c(N=C2C=C(Br)C(=O)C(Br)=C2)c(=O)n(-c2ccccc2)n1C,14.5% (active)
11,COc1ccc(OC)c2c1C(=O)C(Cl)=C(Cl)C2=O,15.7% (active)
12,Cc1ccc2nc(-c3ccc(NC(=O)CSCC(=O)O)cc3)sc2c1,4.5%
13,COc1ccc(CN2C(=O)NC(=O)/C(=C/c3ccc([N+](=O)[O-])o3)C2=O)cc1,19.9% (active)
14,O=C1c2ccccc2C(=O)N1CC(=O)N1c2ccccc2Sc2ccccc21,-6.14%
15,CCCOP(=O)(c1ccccc1)c1ccccc1,0.12%
16,COC(=O)c1ccccc1NC(=O)Nc1cccc(C)n1,1.31%
17,COc1ccccc1NC(=O)CCC(=O)N(Cc1ccc(OC)c(OC)c1)c1nccs1,-2.21%
18,COc1ccccc1CCNC1CCC(C)CC1 (stereo not given),1.25%
19,O=c1c2ccccc2n(Cc2ccccc2F)c(=O)n1Cc1ccccc1F,4.63%
20,COc1cc(/C=C2/CC/C(=C/c3ccc(O)c(OC)c3)C2=O)ccc1O,-0.98%

row,Compound,inhibition
1,Cc1cccc(C)c1N1CCN(C(=O)N2CCOCC2)CC1,1.63%
2,CCOc1ccc(N2C(=O)C(Cl)=C(Nc3ccccc3O)C2=O)cc1,7.85%
3,S=c1[nH]nc(COc2ccccc2)n1/N=C/c1ccco1,3.61%
4,Nc1c(C(=O)NC2CC2)sc2nc3c(c(-c4ccco4)c12)CC/C3=C/c1ccco1,16.9% (active)
5,CCN(CC)CCOC(c1ccccc1)c1ccc(C)cc1 (stereo not given),13.5% (active)
6,COc1ccc2cc(-c3[nH]ncc3CN3CCCCO3)ccc2c1,-2.52%
7,O=[N+]([O-])c1ccc(N2CCN(CCO)CC2)c2ncccc12,-1.16%
8,Cc1cccc(NC(=S)NNC(=O)c2csc3c2CCC(C)C3)c1 (stereo not given),2.66%
9,CCn1c(C)nc2cc(C(=O)N/N=C/c3cccc(OC)c3O)ccc21,1.22%
10,COc1cc(NC(=O)c2cccs2)c(C(=O)OCC(=O)c2cc(C)n(-c3ccc(F)cc3)c2C)cc1OC,3.27%
11,CCCCNC(=O)c1ccc(NC(C)=O)c(Cl)c1,-5.13%
12,CCOc1ccc(NS(=O)(=O)c2ccc3[nH]c(=O)cc(C(=O)O)c3c2)cc1,5.18%
13,CC1Oc2ccccc2C=C1/C=N/Nc1ccc(C(=O)O)cc1 (stereo not given),4.4%
14,N#C/C(=C\c1ccc(C(=O)O)cc1)c1nc2sc3c(c2c(=O)[nH]1)CCCC3,14.3% (active)
15,O=C(O)c1cccc(S(=O)(=O)N2CCN(C(c3ccccc3)c3ccccc3)CC2)c1,-1.93%
16,COc1cc(C(=O)Nc2ccncc2)c([N+](=O)[O-])cc1OC,6.59%
17,CCOC(=O)c1ccc(N2N=C(C)/C(=C/C=C/c3ccco3)C2=O)cc1,3.89%
18,O=C1CCN(S(=O)(=O)c2ccccc2)CCN1CCOCc1ccc(F)cc1,-0.16%
19,O=C(CNc1cccc(C(F)(F)F)c1)N/N=C/c1cccc(Br)c1,-0.17%
20,COc1ccc(CN(CC2CCC(C(=O)O)CC2)C(=S)Nc2ccc(C)c(Cl)c2)cc1 (stereo not given),5.02%

row,Compound,inhibition
1,CC(C)(O)C#Cc1ccc(CN2CCN(Cc3ccccc3)C(CCO)C2)s1 (stereo not given),3.34%
2,O=C(CSc1ccccc1C(=O)O)NCC1CCCCC1,-4.3%
3,Cc1ccc(C(=O)Nc2ccc(C(=O)O)cc2)cc1S(=O)(=O)NCc1ccccc1,-0.6%
4,CCN(CC)S(=O)(=O)c1ccc2nc(CCl)[nH]c2c1,-0.14%
5,COc1ccc(CSc2nnc(NC(C)=O)s2)cc1[N+](=O)[O-],-1.4%
6,N#C/C(=C\c1ccco1)c1nc2ccccc2s1,7.35%
7,Cc1csc(OCc2ccc(C#N)cc2)n1,4.28%
8,CCn1c(SCC(=O)N2CCc3ccccc32)nc2c(c1=O)SC(C)C2 (stereo not given),2.91%
9,O=CC(Cl)P(=O)(N1CCOCC1)N1CCOCC1 (stereo not given),5.15%
10,O=C1NC(CCc2ccccc2)C(=O)N1Cc1ccccc1Cl (stereo not given),-2.29%
11,O=C(Cn1cnc2c(nnn2Cc2ccc(F)cc2)c1=O)N1CCCc2ccccc21,-5.31%
12,O=C(O)c1ccc2c(c1)C1C=CCC1C(c1ccncc1)N2 (stereo not given),-9.79%
13,CCCCNC(=O)Nc1nc2ccccc2s1,5.87%
14,Cc1csc(N/N=C/c2ccc(O)c([N+](=O)[O-])c2)n1,13.8% (active)
15,Cc1noc(C)c1C(=O)N1CCCc2ccccc21,-6.07%
16,COc1ccc(-c2noc(C3CCCN(S(=O)(=O)c4cccc(Cl)c4C)C3)n2)cc1OC (stereo not given),1.44%
17,COc1cccc(C(=O)Nc2cc(C(F)(F)F)ccc2Cl)c1,-5.67%
18,Cc1cccc(CN2C(=O)c3ccccc3Sc3ccc(C(=O)O)cc32)c1,14.3% (active)
19,O=C/C(=C\Nc1ccccn1)c1nc2ccccc2o1,13.3% (active)
20,CC1(C)NC(=O)N(CCOCCOc2c(Cl)cc(Cl)cc2Cl)C1=O,2.47%
